Test results reported in PubChem BioAssay (EPA / NIEHS).
Where “and” joins values, the source holds several entries; their conditions need not be identical. Identical values can stand only once. Records with an inconclusive call do not appear. The source holds several records for some structures; these can differ, active in one and inactive in another. Calls of active or inactive are those of the source. The calls were made as follows: active = hit-call score of the fitted dose curve at least 0.9, where 1 is the maximum; inconclusive = response in the unintended direction; inactive = score below 0.9.

Legend:
[1] = target: human Constitutive Androstane Receptor (CAR), NR1I3 (gene 9970) (UniProt Q14994); test: NVS_NR_hCAR_Antagonist: NovaScreen (NVS) Nuclear Receptor Binding Assay for human Constitutive Androstane Receptor Antagonism (CAR) (AID 2283344)
human Constitutive Androstane Receptor (CAR), NR1I3 (gene 9970), sequence (Q14994 whole entry, looked up): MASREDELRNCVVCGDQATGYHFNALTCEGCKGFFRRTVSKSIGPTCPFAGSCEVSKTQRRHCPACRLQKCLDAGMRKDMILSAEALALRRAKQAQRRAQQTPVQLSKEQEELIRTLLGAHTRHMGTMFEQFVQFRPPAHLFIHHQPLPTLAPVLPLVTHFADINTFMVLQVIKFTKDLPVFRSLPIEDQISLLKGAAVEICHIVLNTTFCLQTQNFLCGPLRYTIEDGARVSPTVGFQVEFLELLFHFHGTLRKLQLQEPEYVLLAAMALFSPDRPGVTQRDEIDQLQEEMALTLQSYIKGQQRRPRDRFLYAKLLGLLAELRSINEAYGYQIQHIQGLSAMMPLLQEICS
How it was run: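 Cell-free TR-FRET binding read 1 h after dosing, antagonist mode; loss of signal versus DMSO baseline. Primary screen in duplicate at a single 25 uM; actives retested in concentration series.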

[2] = target: Bile acid receptor (Homo sapiens) (UniProt Q96RI1); test: NVS_NR_hFXR_Agonist: NovaScreen (NVS) Nuclear Receptor Binding Assay for human Farnesoid X Receptor Agonism (FXR) (AID 2283347)
Bile acid receptor (Homo sapiens), sequence (Q96RI1 whole entry, looked up): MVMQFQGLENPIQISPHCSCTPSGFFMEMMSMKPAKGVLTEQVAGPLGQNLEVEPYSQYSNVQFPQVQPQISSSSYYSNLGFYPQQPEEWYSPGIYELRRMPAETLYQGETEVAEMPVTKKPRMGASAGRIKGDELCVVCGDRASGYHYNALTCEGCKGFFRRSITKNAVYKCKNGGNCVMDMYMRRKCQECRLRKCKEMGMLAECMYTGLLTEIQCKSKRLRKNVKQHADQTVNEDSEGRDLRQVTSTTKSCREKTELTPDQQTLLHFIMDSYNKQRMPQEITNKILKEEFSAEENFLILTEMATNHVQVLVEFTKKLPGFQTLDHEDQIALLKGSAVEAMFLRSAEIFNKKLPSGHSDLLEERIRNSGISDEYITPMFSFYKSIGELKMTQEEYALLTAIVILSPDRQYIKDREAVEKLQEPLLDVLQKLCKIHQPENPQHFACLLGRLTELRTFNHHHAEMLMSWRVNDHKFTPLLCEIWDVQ
How it was run: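 Cell-free TR-FRET binding assay with extracted human FXR protein, agonist format, read 1 h after dosing. Primary screen at 25 uM single concentration in duplicate, actives retested in concentration series; gain of signal versus DMSO.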

[3] = target: bovine Gamma-Aminobutyric Acid Type A Receptor Agonist (GABAR Agonist), GABRA1 (gene 780973) (UniProt P08219); test: NVS_LGIC_bGABAR_Agonist: NovaScreen (NVS) Ligand-Gated Ion Channel Assay for bovine Gamma-Aminobutyric Acid Type A Receptor Agonist (GABAR Agonist) (AID 2283338)
How it was run: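 Radioligand binding to bovine cerebellar membranes in agonist format, read by filter-based scintillation counting after 1 h. Primary screen in duplicate at 25 uM, with actives followed in concentration series. Gain of signal versus DMSO.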

[4] = system: NCBI gene 100848466; test: NVS_NR_bPR: NovaScreen (NVS) Nuclear Receptor Binding Assay for bovine Progextron Receptor (PR) (AID 2283343);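 as to AC50: actives lower bound radioligand signal below DMSO meaning displacement of the label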
How it was run: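 Bovine uterine membrane preparation; radioligand displacement read by scintillation counting 18 h after dosing. Primary screen single concentration, 25 uM, in duplicate; actives followed up in concentration series. Signal loss versus DMSO baseline.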

[5] = target: Estrogen receptor (Homo sapiens) (UniProt P03372); test: NVS_NR_hER: NovaScreen (NVS) Nuclear Receptor Binding Assay for human Estrogen Receptor (ER) (AID 2283348)
Estrogen receptor (Homo sapiens), sequence (P03372 whole entry, looked up, the tested form may be a part): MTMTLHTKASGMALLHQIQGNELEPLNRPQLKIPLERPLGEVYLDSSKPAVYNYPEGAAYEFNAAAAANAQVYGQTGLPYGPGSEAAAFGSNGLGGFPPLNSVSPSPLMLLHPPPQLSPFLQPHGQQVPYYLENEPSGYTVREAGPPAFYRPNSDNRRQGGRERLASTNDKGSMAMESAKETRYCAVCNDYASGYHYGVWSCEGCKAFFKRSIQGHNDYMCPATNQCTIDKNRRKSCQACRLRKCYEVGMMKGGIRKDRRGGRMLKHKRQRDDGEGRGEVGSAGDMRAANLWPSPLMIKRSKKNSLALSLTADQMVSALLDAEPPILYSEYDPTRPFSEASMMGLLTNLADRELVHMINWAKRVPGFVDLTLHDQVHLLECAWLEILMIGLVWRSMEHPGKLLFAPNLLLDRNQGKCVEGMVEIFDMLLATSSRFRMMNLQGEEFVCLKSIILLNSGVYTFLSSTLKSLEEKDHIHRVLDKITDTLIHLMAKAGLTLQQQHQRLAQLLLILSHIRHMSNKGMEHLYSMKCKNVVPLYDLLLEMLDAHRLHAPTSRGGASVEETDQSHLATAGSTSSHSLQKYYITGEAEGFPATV
How it was run: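 Radioligand competitive displacement binding to estrogen receptor from MCF7 extract, cell-free; 18 h after dosing, scintillation read-out. Primary screen in duplicate at 25 uM; actives followed up in concentration series; loss of signal vs DMSO.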

[6] = target: Estrogen receptor (Homo sapiens) (UniProt P03372); test: OT_ER_ERaERa_1440: Odyssey Thera (OT) 24-hour HEK293T Protein-Complementation Assay for Estrogen Receptor-alpha/-alpha Homodimer (AID 2283349);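 also: hits raise fluorescence above DMSO for agonists and antagonists alike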
How it was run: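 HEK293T cells stably expressing the human ER alpha ligand-binding domain (aa 310-547) as a homodimer PCA were dosed for 24 hours. Fluorescence intensity was read by laser scanning cytometry, and gain of signal was fitted relative to DMSO vehicle.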

[7] = target: Bile acid receptor (Homo sapiens) (UniProt Q96RI1); test: NVS_NR_hFXR_Antagonist: NovaScreen (NVS) Nuclear Receptor Binding Assay for human Farnesoid X Receptor Antagonism (FXR) (AID 2283350)
How it was run: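 Cell-free TR-FRET ligand-binding read-out on human FXR (NR1H4) in antagonist mode, measured 1 h after dosing. Primary screen in duplicate at 25 uM, actives retested in concentration series; signal loss scored versus DMSO.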

[8] = target: Estrogen receptor (Homo sapiens) (UniProt P03372); test: OT_ER_ERaERa_0480: Odyssey Thera (OT) 8-hour HEK293T Protein-Complementation Assay for Estrogen Receptor-alpha/-alpha Homodimer (AID 2283351);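 also: rise in fluorescence from reassembled reporter fragments on ERα LBD homodimer in nucleus or whole cell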
How it was run: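 The readout is complementation of fragments fused to the human ER alpha ligand-binding domain (aa 310-547), stably expressed in HEK293T cells. After 8 h of exposure, the increase in nuclear/cytoplasmic fluorescence was measured by laser scanning cytometry and fitted relative to DMSO.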

[9] = target: Estrogen receptor (Homo sapiens) + Estrogen receptor beta (Homo sapiens) (UniProt P03372+Q92731); test: OT_ER_ERaERb_0480: Odyssey Thera (OT) 8-hour HEK293T Protein-Complementation Assay for Estrogen Receptor-alpha/-beta Heterodimer (AID 2283352)
Estrogen receptor (Homo sapiens) + Estrogen receptor beta (Homo sapiens), sequence (P03372 whole entry, looked up): as the sequence (P03372 whole entry, looked up, the tested form may be a part) above
Estrogen receptor (Homo sapiens) + Estrogen receptor beta (Homo sapiens), sequence (Q92731 whole entry, looked up): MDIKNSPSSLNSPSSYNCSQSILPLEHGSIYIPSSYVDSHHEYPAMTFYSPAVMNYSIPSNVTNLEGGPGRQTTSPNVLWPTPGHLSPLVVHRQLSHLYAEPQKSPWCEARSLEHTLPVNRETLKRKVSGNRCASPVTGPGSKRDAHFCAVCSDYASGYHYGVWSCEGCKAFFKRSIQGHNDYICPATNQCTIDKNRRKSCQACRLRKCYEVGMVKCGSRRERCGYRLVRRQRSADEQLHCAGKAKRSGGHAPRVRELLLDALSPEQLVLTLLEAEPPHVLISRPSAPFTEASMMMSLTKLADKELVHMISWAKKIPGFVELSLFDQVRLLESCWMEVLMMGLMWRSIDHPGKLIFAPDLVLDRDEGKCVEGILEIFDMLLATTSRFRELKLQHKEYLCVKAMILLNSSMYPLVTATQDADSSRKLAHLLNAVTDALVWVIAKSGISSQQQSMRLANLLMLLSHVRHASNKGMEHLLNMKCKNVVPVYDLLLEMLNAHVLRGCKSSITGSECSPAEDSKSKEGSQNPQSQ
How it was run: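 Compound added to HEK293T cells carrying split-reporter-tagged ER-alpha and ER-beta LBDs, incubated 8 hours, then imaged by laser scanning cytometer. Signal rise in nucleus, or nucleus and cytoplasm, over vehicle was fitted in the positive direction.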

[10] = target: Androgen Receptor/SRC-1 Co-activator, AR (gene 367) (UniProt P10275); test: OT_AR_ARSRC1_0960: Odyssey Thera (OT) 16-hour HEK293T Protein-Complementation Assay for Androgen Receptor/SRC-1 Co-activator (AID 2283353);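 also: actives raise the signal above DMSO so potency reflects increased AR and SRC-1 complex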
Androgen Receptor/SRC-1 Co-activator, AR (gene 367), sequence (P10275 whole entry, looked up, the tested form may be a part): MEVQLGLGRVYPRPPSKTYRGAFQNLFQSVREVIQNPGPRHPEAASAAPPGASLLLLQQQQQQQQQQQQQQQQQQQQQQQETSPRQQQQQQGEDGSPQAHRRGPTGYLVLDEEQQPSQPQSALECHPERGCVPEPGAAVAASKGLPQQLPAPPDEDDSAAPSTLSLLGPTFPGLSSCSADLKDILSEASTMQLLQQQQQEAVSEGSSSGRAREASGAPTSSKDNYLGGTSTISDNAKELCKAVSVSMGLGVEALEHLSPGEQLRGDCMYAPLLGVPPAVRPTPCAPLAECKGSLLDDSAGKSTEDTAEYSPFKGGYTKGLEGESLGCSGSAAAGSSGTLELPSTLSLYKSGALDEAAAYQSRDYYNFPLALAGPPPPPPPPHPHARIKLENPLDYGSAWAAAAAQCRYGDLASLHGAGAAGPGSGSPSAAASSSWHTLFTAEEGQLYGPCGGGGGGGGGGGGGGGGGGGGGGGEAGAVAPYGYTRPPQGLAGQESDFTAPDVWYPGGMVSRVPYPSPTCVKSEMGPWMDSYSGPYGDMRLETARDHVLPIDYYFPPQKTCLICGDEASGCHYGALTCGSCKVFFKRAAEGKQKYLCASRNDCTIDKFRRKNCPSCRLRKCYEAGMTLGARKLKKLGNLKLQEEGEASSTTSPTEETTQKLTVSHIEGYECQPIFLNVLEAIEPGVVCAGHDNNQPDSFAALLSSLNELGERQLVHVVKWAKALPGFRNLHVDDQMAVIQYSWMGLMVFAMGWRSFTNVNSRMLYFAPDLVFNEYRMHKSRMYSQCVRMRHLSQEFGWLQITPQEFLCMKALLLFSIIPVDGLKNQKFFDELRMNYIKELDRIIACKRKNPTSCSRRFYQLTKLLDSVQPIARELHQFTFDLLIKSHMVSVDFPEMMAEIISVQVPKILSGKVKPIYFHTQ
How it was run: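 HEK293T cells stably expressing AR and SRC-1 fused to Venus YFP fragments, imaged 16 h after dosing. Nuclear/cytoplasmic fluorescence ratio at 488 nm from at least 400 cells per image; gain of signal relative to DMSO.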

[11] = target: Estrogen receptor beta (Homo sapiens) (UniProt Q92731); test: OT_ER_ERbERb_0480: Odyssey Thera (OT) 8-hour HEK293T Protein-Complementation Assay for Estrogen Receptor-beta/-beta Homodimer (AID 2283357);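 also: active means signal gain over DMSO baseline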
Estrogen receptor beta (Homo sapiens), sequence (Q92731 whole entry, looked up, the tested form may be a part): as the sequence (Q92731 whole entry, looked up) above
How it was run: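 Fluorescence intensity, nuclear for agonists and nuclear plus cytoplasmic for antagonists, was quantified by laser scanning cytometry versus vehicle after 8 h treatment. The cells were HEK293T stably carrying ER beta LBD fragment-complementation partners.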

[12] = target: Retinoic acid receptor alpha (Homo sapiens) (UniProt P10276); test: NVS_NR_hRAR_Antagonist: NovaScreen (NVS) Nuclear Receptor Binding Assay for human Retinoic Acid Alpha Receptor Antagonism (RAR) (AID 2283358)
How it was run: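 Cell-free TR-FRET binding assay with extracted human RARalpha in antagonist mode, read 2 h after dosing. Loss of signal was fitted relative to DMSO; the primary screen used 25 uM in duplicate, with concentration series on follow-up.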

[13] = target: chimpanzee Androgen Receptor (AR), AR (gene 747460) (UniProt O97775); test: NVS_NR_cAR: NovaScreen (NVS) Nuclear Receptor Binding Assay for chimpanzee Androgen Receptor (AR) (AID 2283346);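 also: radioligand displacement from AR measured by scintillation counting in a cell-free assay; a loss of bound radioligand signal versus DMSO counts as binding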
chimpanzee Androgen Receptor (AR), AR (gene 747460), sequence (O97775 whole entry, looked up): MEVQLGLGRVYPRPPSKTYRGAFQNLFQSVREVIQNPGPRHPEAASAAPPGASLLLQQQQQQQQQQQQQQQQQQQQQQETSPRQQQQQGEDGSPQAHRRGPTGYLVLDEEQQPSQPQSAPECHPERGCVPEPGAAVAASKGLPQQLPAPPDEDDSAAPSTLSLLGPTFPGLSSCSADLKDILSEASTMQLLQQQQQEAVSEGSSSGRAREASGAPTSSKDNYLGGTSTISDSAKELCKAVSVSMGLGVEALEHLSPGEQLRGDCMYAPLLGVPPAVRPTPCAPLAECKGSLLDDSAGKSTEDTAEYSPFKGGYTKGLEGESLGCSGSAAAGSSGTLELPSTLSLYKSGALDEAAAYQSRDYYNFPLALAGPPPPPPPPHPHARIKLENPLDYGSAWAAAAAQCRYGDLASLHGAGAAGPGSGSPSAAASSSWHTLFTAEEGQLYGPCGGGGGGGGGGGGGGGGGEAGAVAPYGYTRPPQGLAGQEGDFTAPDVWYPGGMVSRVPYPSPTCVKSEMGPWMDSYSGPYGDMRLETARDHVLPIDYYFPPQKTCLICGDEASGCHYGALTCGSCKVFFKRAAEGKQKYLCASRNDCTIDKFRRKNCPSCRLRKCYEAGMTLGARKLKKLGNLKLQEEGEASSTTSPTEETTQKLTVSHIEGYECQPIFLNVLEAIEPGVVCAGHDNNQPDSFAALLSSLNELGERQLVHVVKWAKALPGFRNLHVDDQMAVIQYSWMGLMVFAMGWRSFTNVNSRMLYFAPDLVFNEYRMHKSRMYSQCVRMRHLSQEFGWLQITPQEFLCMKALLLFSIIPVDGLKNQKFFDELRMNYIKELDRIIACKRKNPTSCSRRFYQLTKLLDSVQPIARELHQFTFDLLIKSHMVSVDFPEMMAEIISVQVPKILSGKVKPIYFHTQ
How it was run: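 Radioligand binding to chimpanzee AR expressed in Sf9/Sf21 cells, cell-free, measured 72 h after dosing by lysate-based scintillation counting. Loss of signal vs DMSO; initial duplicate screen at 25 uM, actives retested in concentration series.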

[14] = target: Androgen Receptor/SRC-1 Co-activator, AR (gene 367) (UniProt P10275); test: OT_AR_ARSRC1_0480: Odyssey Thera (OT) 8-hour HEK293T Protein-Complementation Assay for Androgen Receptor/SRC-1 Co-activator (AID 2283354);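 also: hits raise the complementation signal above DMSO so AC50 marks enhancers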
How it was run: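 HEK293T cells stably expressing AR and SRC-1 fused to Venus YFP fragments, imaged 8 h after dosing. Complementation fluorescence scored as nuclear/cytoplasmic ratio at 488 nm in at least 400 cells per image; gain fitted versus DMSO.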

[15] = target: human Peroxisome Proliferator-activated Receptor alpha (PPARa), PPARA (gene 5465) (UniProt Q07869); test: NVS_NR_hPPARa: NovaScreen (NVS) Nuclear Receptor Binding Assay for human Peroxisome Proliferator-activated Receptor alpha (PPARa) (AID 2283359);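 also: activity means loss of TR-FRET signal versus DMSO baseline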
How it was run: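 Cell-free TR-FRET binding assay with extracted PPARα protein, read 1 h after dosing. Primary screen in duplicate at 25 uM, with actives retested in concentration series. Loss of signal versus DMSO.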

[16] = target: rat Gamma-Aminobutyric Acid Type A Receptor BDZ, alpha 6 site (GABARa6), Gabra6 (gene 29708) (UniProt P30191); test: NVS_LGIC_rGABARa6: NovaScreen (NVS) Ligand-Gated Ion Channel Assay for rat Gamma-Aminobutyric Acid Type A Receptor BDZ, alpha 6 site (GABARa6) (AID 2283339)
How it was run: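 Rat cerebellar membranes; radioligand binding, filtration and scintillation counting, read 1 h after dosing. Single-concentration duplicate screen at 25 uM, then concentration-response up to 50 uM for actives; loss of signal fitted versus DMSO baseline.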

Measured: AC50

Cc1cc(C)nc(NC(=O)NS(=O)(=O)c2ccccc2C(=O)OC2COC2)n1
inactive: [1] | [2]

O=[N+]([O-])/N=C1\NCCN1Cc1ccc(Cl)nc1
not listed: [1] | [2] | [13] | [14] | [15] | [16]
inactive: all other assays above

CCCN(CCOc1c(Cl)cc(Cl)cc1Cl)C(=O)n1ccnc1
active: [4] 5.4 µM | [1] 32 µM | [13] 19.7 µM
inactive: [7] | [11] | [12]

CC1(C)C(C=C(Cl)Cl)C1C(=O)OC(C#N)c1ccc(F)c(Oc2ccccc2)c1 (configuration not stated)
inactive: [4] | [1] | [5] | [6] | [9] | [12]

CC(C)(C)C(O)/C(=C\c1ccc(Cl)cc1Cl)n1cncn1 (configuration not stated)
active: [13] 1.51 µM
inactive: [4] | [6] | [8] | [11]

Oc1ccc(Cl)cc1Cc1ccccc1
inactive: [3] | [1] | [12] | [15]
active: [4] 12.9 µM [middle of 6 runs] | [1] 9.68 µM and 25.2 µM and 25 µM | [13] 15.3 µM and 15.7 µM and 19.7 µM | [10] 50.5 µM | [14] 63.2 µM | [11] 12 µM

CC(C)OC(=O)Nc1cccc(Cl)c1
inactive: [16] | [6] | [8] | [9]

CCCN(CCC)c1c([N+](=O)[O-])cc(C(F)(F)F)cc1[N+](=O)[O-]
inactive: [1] | [5] | [6] | [8] | [10] | [14]

C[C@H]1[C@H](c2ccc(Cl)cc2)SC(=O)N1C(=O)NC1CCCCC1
active: [10] 67.7 µM
inactive: [4] | [5] | [6] | [9] | [14] | [11]

COc1nn(CSP(=S)(OC)OC)c(=O)s1
inactive: [4] | [6] | [8] | [9] | [11]
active: [1] 18.3 µM
